Screening results from PubChem.
Pf Dd2 growth: inhibitors of Plasmodium falciparum Dd2 growth; activity change, % at 10 µM; P. falciparum Dd2 growth, SYBR Green, 72 h; active compounds read low; 94,000 compounds, 2.3% hits; in the data active = activity change below about -80%; inconclusive = no clear call, values can overlap the other calls
C diff growth: C. difficile growth inhibition | Clostridium difficile clinical isolate growth, OD600, 24 h; active compounds read low | growth activity, negative = inhibition, % at 16 µg/mL (by protocol) | 86,000 compounds, 0.25% hits;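 active = mean growth activity at or below -80% and every replicate also at or below -80%; inconclusive = mean at or below -80% but some replicate above -80%; inactive = mean growth activity above -80%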
T cruzi growth-1: inhibitors of T. cruzi proliferation | T. cruzi beta-gal in NIH3T3, GalScreen luminescence, 90 h | inhibition, % at 8.34 µM | 77,000 compounds, 5.9% hits | AID 624255;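 active = mean inhibition above about 93%, with at least 55% of replicates each passing it, limit read from the data, passing the limit was not always enough; inconclusive = only one of those two conditions holds; inactive = neither condition holds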
T cruzi growth-2: blocks T. cruzi growth in NIH3T3 host cells; AID 651739; inhibition, % at 8.35 µM; shares compounds with T cruzi growth-1; T. cruzi beta-gal in NIH3T3, GalScreen luminescence, 90 h; 5,600 compounds, 72% hits;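 active = mean replicate inhibition above about 95% and at least 55% of replicates individually reaching it, limit read from the data; inconclusive = only one of the two criteria is met; inactive = neither criterion is met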
T cruzi growth-3: Trypanosoma cruzi proliferation inhibition. 5,600 compounds, 21% hits. AID 651740. inhibition, % at 2.09 µM. T. cruzi beta-gal in NIH3T3, GalScreen luminescence, 90 h. shares compounds with T cruzi growth-1;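 active = mean inhibition above about 95%, with at least 55% of replicates also reaching it, limit read from the data; inconclusive = meets just one of the two conditions; inactive = meets neither condition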
3T3 cytotox: cytotoxicity in mouse NIH/3T3 fibroblasts; shares compounds with T cruzi growth-1; NIH/3T3 viability, CellTiter-Glo ATP luminescence, 90 h; cytotoxicity (signal decrease), % at 8.35 µM; 5,600 compounds, 14% hits;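 active = mean signal decrease across replicates above about 35% based on untreated-well scatter, with enough replicates individually passing, limit read from the data; inconclusive = no rule stated though some were filed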
NIH3T3 tox 2: cytotoxicity in mouse NIH/3T3 fibroblasts. shares compounds with T cruzi growth-1. NIH/3T3 viability, CellTiter-Glo ATP luminescence, 90 h. inhibition, % at 24.9 µM. 5,600 compounds, 56% hits. AID 651744;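 active = mean loss of cell viability signal at or above a set limit, and enough replicates individually reaching it; inconclusive = meets only the mean limit or only the replicate share; inactive = meets neither condition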
Of the large screens only hits and unclear results are named; the others gave an inactive call (follow-up assays come after a bar, where shown). This is a sample that favours compounds with a hit; in the whole collection about 6.7% have one here.

COc1ccc(S(=O)(=O)Nc2ccc3c(c2)C(=O)N([C@H](C)CO)C[C@H](C)[C@H](CN(C)S(=O)(=O)c2ccccc2)OCCCC[C@H](C)O3)cc1	none (no result: T cruzi growth-1)
N#C[C@H]1[C@@H](c2ccc(C#CC3CCCC3)cc2)[C@H](CO)N1C(=O)Cc1ccccn1	none (no result: T cruzi growth-1)
C[C@H]1CN([C@@H](C)CO)S(=O)(=O)c2ccc(C#CC3CC3)cc2O[C@@H]1CN(C)C(=O)Cc1ccncc1	T cruzi growth-1 96.3 | T cruzi growth-2 104.0 | T cruzi growth-3 inactive | 3T3 cytotox inactive | NIH3T3 tox 2 inactive
COc1ccc(NC(=O)Nc2ccc3c(c2)C(=O)N([C@@H](C)CO)C[C@@H](C)[C@@H](CN(C)Cc2ccc(Cl)c(Cl)c2)OCCCC[C@@H](C)O3)cc1	Pf Dd2 growth -80, T cruzi growth-1 126 | T cruzi growth-2 96 | T cruzi growth-3 114 | 3T3 cytotox inactive | NIH3T3 tox 2 inactive
C/C=C/c1ccc2c(c1)O[C@H](CN(C)S(=O)(=O)c1ccccc1)[C@H](C)CN([C@@H](C)CO)S2(=O)=O	T cruzi growth-1 106.8 | T cruzi growth-2 97.1 | T cruzi growth-3 inactive | 3T3 cytotox inactive | NIH3T3 tox 2 34.6
C[C@@H]1CN([C@H](C)CO)C(=O)c2cc(NC(=O)Nc3ccc(F)cc3)ccc2O[C@@H](C)CCCCO[C@H]1CN(C)S(=O)(=O)c1ccc(F)cc1	none
C[C@H]1CN([C@@H](C)CO)S(=O)(=O)c2ccc(C#CC3CC3)cc2O[C@@H]1CN(C)C	none
COc1ccc(S(=O)(=O)N(C)C[C@H]2OCCCC[C@@H](C)Oc3ccc(NS(=O)(=O)c4ccccc4)cc3C(=O)N([C@@H](C)CO)C[C@H]2C)cc1	T cruzi growth-1 107 (no result: Pf Dd2 growth) | T cruzi growth-2 inconclusive | T cruzi growth-3 inactive | 3T3 cytotox inactive | NIH3T3 tox 2 inactive
C/C=C/c1ccc2c(c1)O[C@H](CN(C)C(=O)Nc1ccc(C(F)(F)F)cc1)[C@@H](C)CN([C@H](C)CO)S2(=O)=O	T cruzi growth-1 inconclusive | T cruzi growth-2 101.7 | T cruzi growth-3 100.6 | 3T3 cytotox 36.3 | NIH3T3 tox 2 68.0
O=C(C[C@H]1C[C@H]2c3cc(NS(=O)(=O)c4ccc(F)cc4)ccc3O[C@H]2[C@H](CO)O1)NCCN1CCCCC1	none
CC(C)CC#Cc1ccc2c(c1)O[C@@H](CN(C)Cc1cccc(F)c1)[C@@H](C)CN([C@H](C)CO)S2(=O)=O	none
CC(C)CC#Cc1ccc2c(c1)O[C@H](CN(C)C(=O)Cc1ccccc1)[C@@H](C)CN([C@H](C)CO)S2(=O)=O	T cruzi growth-1 125.5 | T cruzi growth-2 98.1 | T cruzi growth-3 inconclusive | 3T3 cytotox inactive | NIH3T3 tox 2 104.7
COC(=O)c1ccc(CN2CC(=O)N3[C@@H](CO)[C@@H](c4ccc(-c5ccccc5F)cc4)[C@@H]3C2)cc1	none (no result: T cruzi growth-1)
C[C@H](CO)N1C[C@H](C)[C@@H](CN(C)C)Oc2cc(C3=CCCCC3)ccc2S1(=O)=O	none (no result: C diff growth)
C[C@H](NC(=O)C[C@H]1CC[C@H](NC(=O)c2cccnc2)[C@@H](CO)O1)c1ccccc1	none (no result: C diff growth)
CO[C@@H]1CN(C)C(=O)c2ccc(NC(=O)Cc3ccccc3)cc2OC[C@H](C)NC[C@@H]1C	none (no result: C diff growth)
CCCC(=O)Nc1ccc2c(c1)OC[C@H](C)N(Cc1ccccc1)C[C@@H](C)[C@H](OC)CN(C)C2=O	none (no result: C diff growth)
CNC[C@H]1OCCCC[C@H](C)Oc2ccc(NS(=O)(=O)c3ccc(C)cc3)cc2C(=O)N([C@@H](C)CO)C[C@@H]1C	T cruzi growth-1 102.2 | T cruzi growth-2 inactive | T cruzi growth-3 inactive | 3T3 cytotox inactive | NIH3T3 tox 2 inactive
C[C@@H]1CN([C@H](C)CO)C(=O)c2cc(NS(=O)(=O)c3cccs3)ccc2O[C@@H](C)CCCCO[C@@H]1CN(C)Cc1ccc(C(F)(F)F)cc1	T cruzi growth-1 98 | T cruzi growth-2 inactive | T cruzi growth-3 114 | 3T3 cytotox inactive | NIH3T3 tox 2 54
O=C(C1CCOCC1)N1CC(=O)N2[C@H](C1)[C@H](c1ccc(/C=C/c3ccccc3)cc1)[C@@H]2CO	none (no result: T cruzi growth-1)
C[C@@H]1CCCCO[C@H](CN(C)C(=O)Nc2ccc(C(F)(F)F)cc2)[C@H](C)CN([C@@H](C)CO)C(=O)c2cc(NC(=O)Nc3cccc4ccccc34)ccc2O1	none
C[C@@H]1CN([C@H](C)CO)C(=O)c2ccccc2-c2ccccc2CO[C@@H]1CN(C)Cc1ccncc1	none
C[C@H](CO)N1C[C@H](C)[C@H](CN(C)Cc2ccncc2)OCCCC[C@H](C)Oc2ccc(NC(=O)Nc3ccc(C(F)(F)F)cc3)cc2C1=O	none
COc1ccc(NC(=O)N(C)C[C@H]2OCCCC[C@H](C)Oc3ccc(NC(=O)Nc4ccc(C(F)(F)F)cc4)cc3C(=O)N([C@H](C)CO)C[C@@H]2C)cc1	T cruzi growth-1 inconclusive
C[C@@H]1CCCCO[C@@H](CN(C)C(=O)CCC(F)(F)F)[C@@H](C)CN([C@H](C)CO)C(=O)c2cc(NS(=O)(=O)c3ccc(Cl)cc3)ccc2O1	none
O=C(C1CCCC1)N1C[C@@H]2N[C@H](C1)C2c1ccc(/C=C/c2ccccc2)cc1 (stereo partly drawn)	none (no result: T cruzi growth-1)
O=S(=O)(c1ccccc1)N1CC[C@@H]2[C@H](CO)Nc3ccc(C#Cc4cccc(F)c4)cc3[C@@H]21	T cruzi growth-1 inconclusive | T cruzi growth-2 101 | T cruzi growth-3 111 | 3T3 cytotox 46 | NIH3T3 tox 2 59
OC[C@@H]1Nc2ccc(-c3ccccc3)cc2[C@@H]2[C@H]1CCN2Cc1ccc(F)cc1	none
N#C[C@@H]1[C@H](c2ccc(C#CC3CCCCC3)cc2)[C@H](CO)N1C(=O)Cc1ccccn1	T cruzi growth-1 98.4 | T cruzi growth-2 inactive | T cruzi growth-3 112.1 | 3T3 cytotox inactive | NIH3T3 tox 2 inactive
O=C(CN1CCOCC1)NCC[C@H]1CC[C@H](NS(=O)(=O)c2ccc(F)cc2)[C@@H](CO)O1	none (no result: C diff growth)
COCC(=O)N[C@@H]1C=C[C@H](CC(=O)NCc2ccc(Cl)cc2)O[C@H]1CO	none (no result: C diff growth)
Fc1ccc(CN2[C@@H]3CNC[C@H]2C3c2ccc(-c3ccccc3)cc2)cc1 (stereo partly drawn)	none (no result: T cruzi growth-1)
C[C@H](CO)N1C[C@H](C)[C@@H](CN(C)C(=O)CCCN(C)C)OCCCC[C@H](C)Oc2ccc(NC(=O)Nc3cccc4ccccc34)cc2C1=O	none
C[C@@H]1CN([C@@H](C)CO)C(=O)Cc2cc(NC(=O)Nc3ccc4c(c3)OCO4)ccc2O[C@@H]1CN(C)Cc1ccc(C(=O)Nc2ccccc2N)cc1	none (no result: T cruzi growth-1)
C[C@@H]1CN([C@@H](C)CO)C(=O)c2cc(C#CC3CCCC3)cnc2O[C@H]1CN(C)S(=O)(=O)c1cccc(F)c1	T cruzi growth-1 115 | T cruzi growth-2 103 | T cruzi growth-3 inactive | 3T3 cytotox inactive | NIH3T3 tox 2 86
COc1cccc(-c2ccc([C@@H]3[C@@H](CO)N(C(C)=O)C34CN(C(C)=O)C4)cc2)c1	none (no result: T cruzi growth-1)
